# Screening results as filed in PubChem.
# Shown are actives, neighbours in structure and some others; about 2.6% of the full set was active somewhere.
# TCR activator: activates T cell receptor signaling. primary human leukocytes, anti-CD3, IL-2 HTRF, 48 h. Potency, µM (titrated, usually from 9.22 µM), for inactives: at the highest dose activation of IL-2 secretion, actives largely listed as activators. 330,000 tested, under 10 active. AID 504894; further: % of control where 0% means no effect
#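 Primary human leukocytes were stimulated with a-CD3 beads plus compounds for 48 hr without co-stimulation; secreted IL-2 was quantified by HTRF using a-IL-2-K (europium cryptate) and a-IL-2-d2, excited at 320nm with acceptor emission read at 665nm.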
# A549 viability: kills or reduces viability of A549 cells in Nrf2 counter-screen; AID 504648; Potency, µM (highest dose often 46 µM), inactives show at the top dose activity change, negative = cytotoxicity, hits mostly inhibitors; hit rate 0.16% among 390,000; A549 ARE-Fluc cells, CellTiter-Fluor viability, 18-24 h; further: potency means the concentration at half of the fitted maximal effect; on the % scale 0 is the no-effect control and ±100 the full control effect
#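 A549 ARE_Fluc cells in 5% FBS OPTI-MEM were exposed to compounds in concentration-response for 18-24 h at 37 deg C. Viability was read by CellTiter-Fluor fluorescence (Ex 405/Em 525) after 30 min, before the luciferase read.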
# Nrf2 inh: inhibitors of Nrf2 signaling; A549 ARE-Fluc reporter, luciferase luminescence, 18-24 h; Potency, µM (titrated, usually from 46 µM), inactives show at the highest dose activity change, negative = inhibition, hits mostly inhibitors; hit rate 2.1% among 360,000; AID 504444; further: potency means the concentration at half of the fitted maximal effect; on the % scale 0 is the no-effect control and ±100 the full control effect; nearly all actives have a fitted effect of over 60% in size
#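 A549 ARE_Fluc cells (5000/well, 5% FBS OPTI-MEM) pre-incubated 2 h, then treated with compounds 18-24 h at 37C/5% CO2 in concentration-response. CellTiter-Fluor viability read first; BugLite luciferase luminescence after 15 min at room temperature gives Nrf2 activity.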
# Nrf2 ARE act: Nrf2 pathway activation; Potency, µM (titrated, usually from 46.1 µM), without a hit: at the highest dose activation, actives largely listed as activators; hit rate 0.31% among 410,000; AREc32 ARE-luciferase reporter (MCF7-derived line), luminescence, 24 h; AID 624171; further: potency means the concentration at half of the fitted maximal effect; % of control where 0% means no effect; nearly all actives have a fitted effect of over 65% in size
#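 Reporter line AREc32 (ARE-Fluc), seeded overnight in OPTI-MEM with 5% FBS; compound pin-transferred, 24 hr at 37 deg C, 5% CO2; luminescent read-out.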
# CCT chaperon mod: changes cytosolic chaperonin activity | purified chaperonin ATPase assay, HTRF ADP detection, 30 min | activity change, % (test concentration not listed), hits read low | hit rate 0.3% among 360,000 | AID 651819; in the data active means activity change below about -30%; further: on the % scale 0 is the no-effect control and ±100 the full control effect
#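 First, chaperonin was dispensed at 40 nM or 20 nM final depending on batch activity. Next, compounds were pinned at 76 uM and ATP added at 10 uM. After 30 min at 37 °C, ADP detection reagents ran 30 min at ambient temperature.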
# AT treatment: candidate therapy for ataxia-telangiectasia. hit rate 0.19% among 320,000. AID 485349. Potency, µM (titrated, usually from 57.5 µM), inactives show top-dose activation, most hits filed as activators. F2112 A-T fibroblasts, KAP-1 phosphorylation AlphaLISA; neocarzinostatin DNA damage 30 min before lysis; further: potency means the concentration at half of the fitted maximal effect; % of control where 0% means no effect; nearly all actives have a fitted effect of over 45% in size
#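 hTERT-immortalized A-T patient fibroblasts (F2112), 500 cells/well in OPTI-MEM, 1% FBS, got compounds for 60 min, then NCS for 30 min at 37C. Lysates were then assayed for phospho-KAP-1 by AlphaLISA (anti-pKAP1 donor, anti-KAP1 acceptor beads), 6 hr at 25C.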
# * marks the source's active call; other numbers are inactive results; ? = inconclusive; . = not tested or not shown; [ ] = remark or other dose. Unless noted, the call rests on the fitted dose curve; in most records, active means well fitted curve in the direction sought with a large enough effect; inconclusive means small, poorly fitted or top-dose-only effect, or another doubt; inactive means no such curve, though single readings can be large; an effect the other way counts as inactive or inconclusive.
SMILES,TCR activator,A549 viability,Nrf2 inh,Nrf2 ARE act,CCT chaperon mod,AT treatment
O=C(CN1C2CCCC1CC(NC(=O)C1CCCCC1)C2)Nc1ccccc1C(F)(F)F (stereo not given),-1%,-8%,23µM*,3%,-2,3%
Cc1nn(CCc2nn[nH]n2)c2nc(C(F)(F)F)cc(C(F)(F)F)c12,0%,-7%,-4%,0%,2,-34%
CCOC(=O)c1ccccc1NC(=O)c1cc2c(s1)-c1ccccc1SC2,.,3%,?,4%,.,.
C=CCn1c(SCc2csc(C)n2)nc2sc3c(c2c1=O)CCCC3,-2%,-14%,26µM*,0%,1,-2%
CCCCC#Cc1cncc(C(=O)NN)c1,-5%,3%,18µM*,0%,-3,0%
O=C(Cc1ccc(Cl)cc1Cl)Nc1ccncc1Cl,-6%,2%,9.2µM*,0%,-5,3%
O=C(Nc1ccccc1C(F)(F)F)c1cc(-c2ccc3c(c2)OCCO3)on1,.,8%,?,1%,.,.
Cc1ccc(S(=O)(=O)N2C[C@@H]3[C@H]4CC[C@H](C4)[C@@H]3[C@@H](C)[C@H]2c2ccco2)cc1,-2%[46.1 µM],15%,21µM*,5%,-2,-7%
OC(C#Cc1ccccn1)c1cccs1 (stereo not given),-2%,4%,4%,?,2,14µM*
COc1ccc(-n2c(C)cc(C3=NNC(=NC4CC4)SC3)c2C)cc1,1%,4%,?,7%,-3,-5%
COCCn1c(C)cc(C2=NNC(=NC3CC3)SC2)c1C,-11%,-9%,0.58µM*,-3%,-2,-1%
COc1ccc(/C=C2/CCc3ccccc3C2=O)cc1OC,6%[46.1 µM],-9%,23µM*,?,-3,-2%
Cc1nc2c(c(C)nn2C(C)(C)C)c(C)c1CCC(=O)Nc1ccc(Br)cc1Br,.,0%,13%,-1%,.,.
CSc1ncc(Cl)c(C(=O)Nc2ccc(S(=O)(=O)N3CCC(C)CC3)cc2)n1,.,-9%,21µM*,0%,.,.
CC(=O)NS(=O)(=O)c1ccc(NC(=O)c2cccc(S(=O)(=O)N3CCc4ccccc43)c2)cc1,2%,1%,3%,0%,2,4%
Cc1cccc(NC(=O)COC(=O)CN2C(=O)c3ccccc3C2=O)c1,.,.,.,0%,3,.
Cc1cc(NC(=O)COC(=O)c2cc([N+](=O)[O-])ccc2N2CCOCC2)ccc1Br,-1%,?,18µM*,0%,2,-8%
CN1c2ccsc2/C(=N/Nc2ccccc2)CS1(=O)=O,-1%,-5%,?,7.1µM*,-3,-1%
CCCCOc1ncnc2c1[nH]c1ccccc12,1%,?,8.2µM*,7%,-1,3%
O=[N+]([O-])c1ccc(/C=[N+](\[O-])[C@@H]2CCCC[C@@H]2/[N+]([O-])=C/c2ccc([N+](=O)[O-])o2)o1,-11%,21µM*,-4%,10µM*,-1,34%
COc1cc(CNc2ccc(N3CCN(C(C)=O)CC3)cc2)ccc1OCc1ccc(F)cc1,-2%,-19%,16µM*,13%,0,-3%
O=S(=O)(c1ccc(-c2csc(Nc3ccc(Br)cc3)n2)cc1)N1CCCC1,15%[46.1 µM],-16%,8.2µM*,-1%,0,6%
Cc1cc(C)n(Cc2ccc(C(=O)Nc3cccc(Br)c3)o2)n1,5%[46.1 µM],?,23µM*,0%,0,5%
Cc1ccc(C(=O)Nc2ccc3oc(-c4ccccc4C)nc3c2)cc1,.,-13%,6.5µM*,4%,.,.
COc1ccc(C2Nc3ccccc3C(=O)N2Cc2ccco2)cc1COc1ccccc1 (stereo not given),.,-3%,-14%,.,.,.
SMILES,TCR activator,A549 viability,Nrf2 inh,Nrf2 ARE act,CCT chaperon mod,AT treatment
Cc1sc2ncn(CC(=O)NCCCN3CC(C)CC(C)C3)c(=O)c2c1S(=O)(=O)N1CC(C)CC(C)C1 (stereo not given),0%,6%,14%,0%,-2,2%
COc1ccc(CCNCC(=O)Nc2ccc(C)c(S(=O)(=O)N(C)C)c2)cc1,0%,-3%,-30%,9%,1,-8%
COc1cc(OC)c(NC(=O)COCc2cc(-c3cccs3)on2)cc1Cl,.,2%,0%,?,.,.
O=c1oc2c(CN3CCCC3)c(O)ccc2cc1-c1ccccc1,.,?,.,6%,.,.
O=C(CNC(=O)c1ccc2cc[nH]c2c1)OC(C(=O)Nc1cc(C(F)(F)F)ccc1Cl)c1ccccc1 (stereo not given),.,2%,14%,.,.,.
O=C(CCc1ccccc1)Nc1nc2n(n1)C(c1ccccc1)CC(=O)N2 (stereo not given),5%,0%,-5%,0%,-4,32µM*
CCOc1ccc(C(=O)N(Cc2nc(-c3cccc(C)c3)no2)C(C)C)cc1,.,2%,-24%,1%,.,.
COc1cc(C2(c3ccc(O)c(OC)c3)C(=O)Nc3c(C)cc(Br)cc32)ccc1O,0%,11%,-13%,4%,-1,.
CC(c1ccc(Cl)cc1)n1c(-c2ccc3ccccc3n2)n[nH]c1=S (stereo not given),0%,?,18µM*,0%,2,2%
CC(C)[C@H](NC(=O)N1CCn2c1nc1ccccc12)C(=O)NC1CCCCC1,5%,?,21µM*,0%,-1,-1%
CC(C)(C)C(=O)NC(=S)NNC(=O)c1ccncc1,6%,2%,?,0%,-3,7%
CN(C)c1cccc(NC2=CC(=[N+]3CCOCC3)CC(C)(C)C2)c1,5%,-13%,-10%,0%,-1,.
CC1CC(C)CN(C(=O)COC(=O)/C=C/c2ccco2)C1 (stereo not given),7%,18%,0%,14µM*,-2,11%
C=CCNc1ncnc2c1[nH]c1ccc(Cl)cc12,-2%,?,8.2µM*,18%,-3,4%
CCOc1c(C)cnc2c1c(=O)n(Cc1c(F)cccc1Cl)c(=O)n2C,-6%,9%,19%,-1%,1,2%
CCCCc1nn2c(=O)cc(COC(=O)c3cccc(OC)c3)nc2s1,.,5%,-2%,0%,.,.
COc1ccc(OC)c(NC(=O)c2c(NCc3cccs3)sc3c2CCCCC3)c1,.,-11%,.,9%,.,.
CC(=O)N1c2ccc(S(=O)(=O)N3CCC(C(=O)Nc4ccccn4)CC3)cc2CC1C (stereo not given),8%,-6%,18µM*,-1%,-1,5%
N#Cc1nc(N2CCCCC2)nc(N(c2ccccc2)c2ccccc2)n1,.,5%,-5%,.,.,.
